This is an account of results in PubChem BioAssay (NCI).

The panel holds about 83,000 compounds, 20% with a hit somewhere; the sample as a whole holds those more often.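 Assay: single dose, 48 h. Readout: percent growth (0 = no net growth; negative = cell death). Active: <10.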 Values without a mark were called inactive. Active and inactive are the calls of the source.

Holding throughout (assay): NCI-60 one-dose screen, 48 h (100 = growth as untreated, 0 = no growth, -100 = all killed)
Common to all, as to settings: 10 µM unless noted

For assay [1], the system named is SK-MEL-2 melanoma.
The subject of assay [2] is EKVX NSCLC.
The test system of assay [3] is SN12C renal.
For assay [4], the system named is UO-31 renal.
In assay [5] the test system is TK-10 renal.
Assay [6] concerns ACHN renal.
Assay [7] relates to CAKI-1 renal.
The subject of assay [8] is A498 renal.
Assay [9] concerns MOLT-4 leukemia.
Assay [10] has as its system CCRF-CEM leukemia.

Turning to `Cc1[nH]c2ccc(F)cc2c1CCNC(=O)C1CCN(C(=O)c2ccccc2)CC1`, the growth was 98.9% [25 µM] in assay [1]; 77.9% [25 µM] in assay [2]; 94.5% [25 µM] in assay [3]; 67.6% [25 µM] in [4]; 91.1% [25 µM] in assay [5]; 97% [25 µM] in assay [6]. Further, the growth in assay [7] was 68.2% [25 µM]; in assay [8], 56.2% [25 µM]; in [9], 88% [25 µM].

Consider `Cn1ccc(=O)c(S(N)(=O)=O)c1`, for which the growth is 99.8% in assay [1]; 89.3% in [2]; 101% in assay [3]; 69% in assay [4]; 113% in [5]; 95.5% in assay [6]. The growth in [7] was 67.2%; in [8] it was 107%; in assay [10] it was 99.9%; in [9], 94.4%.

For the molecule `ClC(Cl)c1nc(-c2cccnc2)n2nc(-c3ccccc3)cc2n1`, the growth in assay [1] is 87.6%; in assay [2], 15.1%; in [3], 41.7%; in [4], 59.9%; in [5], 27.3%; in assay [6] it was -5.02% (active). The growth in [7] is -2.31% (active); in [8], 58.5%; in [9], 15%.

Take `COc1ccc(-c2nc(SCCC(C)C)nc(Nc3ccc(F)c(Cl)c3)c2C#N)cc1`: the growth in assay [1] was 120%; in assay [2] it was 55.7%; in assay [3], 56.7%; in assay [4], 56.6%; in assay [5], 62.6%; in assay [6], 47.8%. The growth is 75.5% in assay [7], 76.8% in assay [8], 71% in [10] and 86.1% in assay [9].

Turning to `c1ccc(Nc2nc(Nc3ccccc3)nc(Nc3ccccc3)n2)cc1`, the growth in assay [1] was 85.8%; in assay [2], 77.9%; in [3], 100%; in assay [4] it was 55.5%; in [5] it was 74.6%; in [6] it was 91.9%. The growth was 85% in assay [7], 79% in assay [8] and 65.7% in [9].

Take `CCOC(=O)CC(=O)OC`: the growth in [1] was 107%; in assay [2], 99.1%; in assay [3], 108%; in assay [4] it was 90.4%; in assay [5], 106%; in [6], 107%. Besides, the growth in assay [7] is 91.2%; in assay [8], 92.2%; in [10] it was 97.5%; in assay [9], 83.3%.

`O=C(NNC(=S)Nc1ccccc1)c1cc2ccc1CCc1ccc(cc1)CC2`: the growth in assay [1] was 74.5%; in assay [2], 76.3%; in assay [3] it was 58.3%; in assay [4] it was 82.2%; in assay [5] it was 99.6%; in assay [6], 61.4%. Also, the growth in assay [7] was 63.8%; in assay [8] it was 61%; in assay [10], 33.8%; in assay [9] it was 57%.

In the case of `C=C1CCC2C3(C)COC(C)(C)OC3CCC2(C)C1C/C=C1/C(=O)OCC1Oc1ccccc1OC` (configuration not stated), the growth in [1] was 95.6%; in [2], 96.5%; in assay [3] it was 84.2%; in assay [4] it was 83.5%; in [5] it was 139%; in assay [6] it was 79.9%. Further, the growth is 90.6% in assay [7], 110% in [8], 13.3% in [10] and 77.7% in [9].

Turning to `COc1cc(C(=O)/C=C/c2c(C)n([O-])c3ccc(C(F)(F)F)cc3[n+]2=O)cc(OC)c1OC`, the growth is 95.5% in [1]; 115% in assay [2]; 88.3% in assay [3]; 47.1% in assay [4]; 42.4% in assay [5]; 53.6% in assay [6]. Further, the growth is -11.9% (active) in assay [7], 115% in assay [8], 36.6% in assay [10] and 65.4% in assay [9].

With `CCN(CC)c1ccc2[nH]c3c(C(N)=O)cc(=O)c(=O)c=3oc2c1`, the growth in [1] was -19.4% (active); in assay [2] it was -10.4% (active); in assay [3], -4.55% (active); in assay [4] it was -28.8% (active); in [5] it was 2.91% (active); in [6], -8.77% (active). Further, the figures for the growth in [7], in assay [8] and in assay [9] were -33.2% (active), 46.2% and 1.5% (active), respectively.

Take `COc1ccc(S(=O)(=O)NCCCNc2nccc(-c3c(-c4cccc([N+](=O)[O-])c4)nc4sccn34)n2)cc1`: the growth in [1] was 41.4%; in assay [2] it was 57.2%; in assay [3], 42.8%; in assay [4] it was 19.7%; in [5], 89.1%; in [6], 33.8%. For the same molecule, the growth in assay [7] is 34.9%; in assay [10], 18.7%; in assay [9] it was 22.5%.

As for `CCO/C=N/C1=C(C#N)C(c2ccc(Cl)cc2)c2c(c3ccc(C)cc3[nH]c2=O)O1` (configuration not stated), the growth in [1] was 101%; in [2] it was 69.5%; in [3], 85.5%; in [4], 49.6%; in assay [5] it was 116%; in [6], 78.5%. In addition, the growth in assay [7] is 49.7%; in assay [8] it was 66.1%; in assay [10], 87.3%; in assay [9], 95.6%.

For the molecule `NC(N)=N/N=C/c1ccc(-c2ccc(-c3cc(Cl)cc(Cl)c3)s2)cc1`, the growth was 103% in [1]; 96.1% in [2]; -53.8% (active) in [3]; 72.2% in [4]; -68.8% (active) in [5]; -2.94% (active) in [6]. Moreover, the figures for the growth in assay [7], in assay [8] and in assay [9] were 50%, 73% and 17.4%, respectively.

For the molecule `O=C(CN1CCN(c2cc3c(cc2F)c(=O)c(C(=O)N/N=C/c2ccccc2O)cn3C2CC2)CC1)N/N=C\c1ccccc1O`, the growth in assay [1] was 33.2%; in [2] it was 23%; in assay [3] it was 24.7%; in assay [4], 4.8% (active); in [5], 43.2%; in assay [6] it was 13.5%. The growth in assay [7] is 5.22% (active); in assay [8], 86.1%; in assay [10] it was 8.24% (active); in assay [9] it was 9.45% (active).

Take `COc1ccc(-c2ccc(-c3ccc(-c4ccc(C(=N)N)cc4)s3)s2)cc1OC`: the growth in assay [1] was 105%; in assay [2] it was -8.09% (active); in assay [3], 91.7%; in assay [4] it was 74.4%; in [5] it was -78.8% (active); in [6], 95.5%. Besides, the growth is 93.2% in [7], 48.6% in [8] and 14.6% in [9].

Regarding `C=C1CC2(OC1=O)C(=O)N(CCCN1C(=O)C3(CC(=C)C(=O)O3)c3ccccc31)c1ccccc12` (configuration not stated), the growth in [1] was 52.8%; in assay [2] it was 69.9%; in [3] it was -38.6% (active); in [4], -39.3% (active); in assay [5], -9.34% (active); in [6], -17.9% (active). Moreover, the growth was -7.27% (active) in assay [7], 70.4% in assay [8], -13.8% (active) in assay [10] and 1.03% (active) in assay [9].

Regarding `O=[N+]([O-])c1ccc(-c2cn(-c3ccccc3)c(-c3ccccc3)n2)cc1`, the growth in assay [1] was 74.8%; in assay [2], 88.7%; in assay [3], 77.6%; in assay [4] it was 55%; in assay [5], 108%; in [6] it was 95.1%. Moreover, the growth in assay [7] was 87.7%; in assay [8], 82%; in assay [10], 27.3%; in assay [9], 62.7%.

As to `C=C1C(=O)O[C@H]2[C@H]1CC/C(Cn1cc(CNC(=O)/C=C/c3c[nH]c4ccccc34)nn1)=C\CC[C@@]1(C)O[C@@H]21`, the growth in assay [1] was 90.9%; in [2], 99.5%; in assay [3] it was 88.4%; in assay [4], 92.6%; in [5], 123%; in assay [6], 94%. For the same molecule, the growth is 88.9% in assay [7], 98.9% in assay [8], 1.25% (active) in assay [10] and 89.5% in assay [9].

Take `CC(=O)c1cc2c(N)c(C(=O)Nc3cccc4c3OCCO4)sc2nc1C`: the growth in assay [1] is 67.1%; in [2], 102%; in [3], 103%; in assay [4], 90.2%; in assay [5], 104%; in [6], 104%. Also, the growth in assay [7] is 71.7%; in assay [8] it was 8.65% (active); in assay [10], 96.7%; in assay [9], 97.4%.

In the case of `Clc1cc(Cl)cc(-c2ccc(-c3ccc(/C=N/NC4=NCCN4)cc3)s2)c1`, the growth in assay [1] was 101%; in [2], 92.6%; in assay [3], 25.9%; in assay [4], 53.6%; in [5], 47%; in assay [6], 59%. Further, the growth in assay [7] was 58.4%; in [8], 88%; in assay [9], 14.7%.

For the molecule `Clc1cc(Cl)c2nc(-c3ccc(-c4ccc(/C=N/NC5=NCCN5)cc4)s3)cn2c1`, the growth in assay [1] is 106%; in [2] it was 80.8%; in [3] it was 92.5%; in assay [4], 72%; in assay [5] it was 110%; in [6] it was 105%. In addition, the growth in assay [7] was 91.9%; in assay [8], 38%; in assay [9], 73%.

Turning to `Cc1ccc(-c2nc(C(Cl)Cl)n3nc(-c4ccccc4)cc3n2)cc1`, the growth in assay [1] was 55.9%; in assay [2] it was 35.3%; in assay [3] it was 70.4%; in assay [4], 46.9%; in assay [5], -68.6% (active); in assay [6], 3.72% (active). Moreover, the growth in assay [7] is 4.32% (active); in assay [8], 77.8%; in assay [9], 103%.

`CO[C@H]1NC(=O)N(S(=O)(=O)c2ccc(Cl)cc2)[C@@H]1OC`: the growth in assay [1] was 113%; in assay [2], 101%; in [3], 102%; in assay [4], 88%; in [5] it was 103%; in [6], 105%. For the same molecule, the growth is 92.5% in assay [7], 112% in [8] and 102% in assay [9].

As for `COc1ccc2cc(-c3ccc(-c4ccc(C(=N)N)cc4)s3)ccc2c1`, the growth is 103% in assay [1]; 104% in [2]; 99.7% in assay [3]; 89.7% in assay [4]; 48.1% in assay [5]; 101% in [6]. The values for the growth in assay [7], in [8] and in assay [9] were 91%, 94.3% and 94.3%, respectively.

`COc1ccc(-c2cn(-c3cccc(C(=O)/C=C/c4cc(OC)c(OC)c(OC)c4)c3)c(=O)[nH]2)cc1OC`: the growth was 75.3% in assay [1]; 98% in assay [2]; 78.1% in [3]; 68.3% in assay [4]; 96.1% in [5]; 81.8% in [6]. The growth in assay [7] was 96%; in assay [8], 90.3%; in [10], 34.3%; in assay [9] it was 70.4%.

For the molecule `NC(=O)CCCN1C/C(=C\c2ccccc2)C(=O)c2ccccc21`, the growth was 90.4% in assay [1]; 106% in assay [2]; 92.4% in assay [3]; 78.1% in assay [4]; 95% in [5]; 98.7% in assay [6]. For the same molecule, the growth in assay [7] is 90.6%; in assay [8] it was 107%; in assay [10], 110%; in assay [9], 104%.

Regarding `c1ccc(-c2nc(N3CCNCC3)c3nc(-c4ccccc4)oc3n2)cc1`, the growth in [1] was 93.3%; in assay [2], 74.3%; in assay [3], -92.2% (active); in assay [4], -91.6% (active); in assay [5] it was -85.3% (active); in assay [6], -99.2% (active). The growth was -85.3% (active) in [7], 80.6% in [8] and -34.6% (active) in assay [9].

Regarding `CC1CN(c2oc(-c3ccccc3)nc2C#N)CC(C)O1` (configuration not stated), the growth is 102% in assay [1]; 92.6% in [2]; 97.9% in assay [3]; 95.2% in assay [4]; 116% in assay [5]; 103% in assay [6]. In addition, the growth is 87% in assay [7], 93.8% in [8], 104% in assay [10] and 103% in assay [9].
